# Measured values from PubChem BioAssay AID2071 (Sanford-Burnham Center for Chemical Genomics, 2009).
# Hit rate of the full screen: of about 280,000 compounds, about 1,700 (0.61%) were called active. Rule as the data show it: active = inhibition mostly above about 24% (no sharp cut-off); inactive = mostly below about 32%. For the sample, actives were picked, then their nearest neighbours and some compounds at random.
# Test: NALP1 inflammasome inhibitors in reconstituted yeast, colorimetric, S. cerevisiae, triplicate retest (AID 2071)
# Details: S. cerevisiae NALP1/ASC/caspase-1 growth, X-gal OD620, 72 h, stronger effect = higher value
structure (smiles),measurement,setting,value
COc1ccc(C(C[N+](=O)[O-])n2nc(C)cc2C)cc1 (centres undefined),inhibition,at 10 µM unless noted,103% (active)
COc1ccc(OCc2cn3c(C)cc(C)nc3n2)cc1,inhibition,at 10 µM unless noted,22.5% (inactive)
COc1ccc(C(=O)CSc2nc(C)cc(C)n2)cc1[N+](=O)[O-],inhibition,at 10 µM unless noted,-10% (inactive)
CN(Cc1cnccn1)C(=O)c1cc(COc2cccc(C(F)(F)F)c2)on1,inhibition,at 10 µM unless noted,-7.1% (inactive)
S=C(Nc1cccc(Cl)c1)Nc1ccc2c(c1)OCCO2,inhibition,at 10 µM unless noted,2% (inactive)
Cc1ccc(NC(=O)CN2CCc3ccccc3C2)cc1,inhibition,at 10 µM unless noted,-0.6% (inactive)
CN(c1cccc(NC(=O)c2ccc(CN3CCc4ccccc4C3)cc2)c1)S(C)(=O)=O,inhibition,at 10 µM unless noted,-14.2% (inactive)
Cc1cccc(C)c1NC(=O)c1ccc(CN2CCc3ccccc3C2)cc1,inhibition,at 10 µM unless noted,29.1% (active)
CCOC(=O)c1ccc(NC(=O)c2cccnc2)cc1,inhibition,at 10 µM unless noted,16.3% (inactive)
S=C(Nc1ccc(Cl)cc1Cl)N1CCCC1,inhibition,at 10 µM unless noted,11% (inactive)
O=C(CCCNS(=O)(=O)c1cccc2nsnc12)NCCN1CCN(c2ccccc2F)CC1,inhibition,at 10 µM unless noted,8.8% (inactive)
CCC(=O)N1CCc2cc(S(=O)(=O)CCC(=O)N3CCN(c4ccccc4F)CC3)ccc21,inhibition,at 10 µM unless noted,32% (inactive)
O=C(CCS(=O)(=O)c1cccc2nsnc12)N1CCN(c2ccccc2F)CC1,inhibition,at 10 µM unless noted,42.9% (active)
CN(C(=O)c1cc2c(=O)n3ccccc3nc2s1)C1CCCCC1,inhibition,at 10 µM unless noted,4.6% (inactive)
CC(=O)NCCNC(=O)c1cc(-c2cccc3ccccc23)nc2ccccc12,inhibition,at 10 µM unless noted,0.4% (inactive)
C=CCOc1cccc(C2C(C(=O)c3ccc(C)o3)=C(O)C(=O)N2CCCn2ccnc2)c1 (centres undefined),inhibition,at 10 µM unless noted,13.4% (inactive)
O=C(CNC(=O)c1ccc(F)cc1)c1ccccc1,inhibition,at 10 µM unless noted,3.2% (inactive)
O=C(NCc1cccc(Cl)c1)C1CCC(=O)N(C2CC2)C1 (centres undefined),inhibition,at 10 µM unless noted,15.1% (inactive)
O=C(C1CC(=O)N(C2CCCCC2)C1)N1CCN(c2ccccc2)CC1 (centres undefined),inhibition,at 10 µM unless noted,4.2% (inactive)
O=C(C1CCC(=O)N(C2CC2)C1)N1CCN(c2ccc(Cl)cc2)CC1 (centres undefined),inhibition,at 10 µM unless noted,26.5% (active)
O=C(NCc1ccccc1)C(=O)NCC1OCCN1S(=O)(=O)c1ccc(Br)cc1 (centres undefined),inhibition,at 10 µM unless noted,8% (inactive)
OCCNc1nc(Nc2ccc(Cl)c(Cl)c2)nc2ccccc12,inhibition,at 10 µM unless noted,31.9% (active)
CN(C)c1nc(Nc2ccc(Cl)c(Cl)c2)nc(N(C)C)n1,inhibition,at 10 µM unless noted,14.2% (inactive)
Nc1nc(Nc2ccccc2)nc(NCCO)c1[N+](=O)[O-],inhibition,at 10 µM unless noted,2.9% (inactive)
O=S(=O)(NC1CC2CCC1C2)c1ccc(Cl)cc1 (centres undefined),inhibition,at 10 µM unless noted,-6% (inactive)
Cc1ccc2c(C)c(C(=O)N3CCN(c4ccncc4)CC3)oc2c1C,inhibition,at 10 µM unless noted,12.6% (inactive)
COc1cc(CN2CCCC(C(=O)c3ccc(SC)cc3)C2)cc(Cl)c1O (centres undefined),inhibition,at 10 µM unless noted,19.3% (inactive)
COc1ccc(S(=O)(=O)N2CCN(C)CC2)c(C)c1,inhibition,at 10 µM unless noted,26.4% (inactive)
COc1ccc(C)cc1Nc1n[n+](-c2ccccc2)c(-c2cccc(Cl)c2Cl)s1,inhibition,at 10 µM unless noted,19.6% (inactive)
O=C1C=CC(=O)N1c1ccc(N2CCCCC2)cc1,inhibition,at 10 µM,45.6% (active)
same,inhibition,"triplicate retest, at 20 µM",114%
Cc1ccccc1C(=O)Nc1ccc(N2CCCCCC2)cc1,inhibition,at 10 µM unless noted,1.4% (inactive)
CCOC(=O)/C(C#N)=C/c1ccc(N2CCCCC2)cc1,inhibition,at 10 µM unless noted,6.6% (inactive)
CCOc1c2ccc(C(=O)NCc3ccc(OC(F)(F)F)cc3)cc2nn1C,inhibition,at 10 µM unless noted,14.9% (inactive)
CCCn1nc2cc(C(=O)NCc3ccccc3)ccc2c1OCC,inhibition,at 10 µM unless noted,34.5% (active)
CCOc1c2ccc(C(=O)NCc3ccc4c(c3)OCO4)cc2nn1C,inhibition,at 10 µM unless noted,30.5% (inactive)
CCc1noc(C)c1C(=O)N1CCCC(N2CCN(c3ccc(F)cc3)CC2)C1 (centres undefined),inhibition,at 10 µM unless noted,15% (inactive)
CCOc1ccc(-n2c(SCC(N)=O)nnc2-c2ccco2)cc1,inhibition,at 10 µM unless noted,7.9% (inactive)
Oc1c(Cl)cc(Cl)c(Cl)c1Cc1c(O)c(Cl)cc(Cl)c1Cl,inhibition,at 10 µM,121% (active)
same,inhibition,"triplicate retest, at 20 µM",100%
Cc1cc(S(=O)(=O)NCC(C)C)ccc1OCC(=O)NC1CC1,inhibition,at 10 µM unless noted,13.3% (inactive)
Cn1c(=O)oc2cc(S(=O)(=O)N3CCC(C(=O)Nc4ccc(OC(F)(F)F)cc4)CC3)ccc21,inhibition,at 10 µM unless noted,22.5% (active)
COc1ccc(NC(=O)C2CCN(S(=O)(=O)c3ccc4[nH]c(=O)oc4c3)CC2)c(OC)c1,inhibition,at 10 µM unless noted,-45% (inactive)
Cc1ccc2nc(NC(=O)C3CCN(S(=O)(=O)c4ccc5c(c4)oc(=O)n5C)CC3)sc2c1,inhibition,at 10 µM unless noted,0.1% (inactive)
COCCCNC(=S)N(CCN(C)C)Cc1cc2cc3c(cc2[nH]c1=O)OCCO3,inhibition,at 10 µM unless noted,8.7% (inactive)
COc1ccc(C(=O)Nc2ccnn2C2CCN(Cc3ccncc3)CC2)cc1,inhibition,at 10 µM unless noted,14.9% (inactive)
COc1cc2[nH]c(=O)n(CCC(=O)NC3CCN(Cc4ccccc4)CC3)c(=O)c2cc1OC,inhibition,at 10 µM unless noted,15.6% (inactive)
COc1cc(C(=O)NC2CCN(Cc3ccccc3)CC2)cc(Cl)c1OC(C)C,inhibition,at 10 µM unless noted,19.9% (inactive)
COc1cc2[nH]c(=O)n(Cc3ccc(C(=O)NC4CCN(Cc5ccccc5)CC4)cc3)c(=O)c2cc1OC,inhibition,at 10 µM unless noted,36.6% (active)
O=C(N/N=C\C1CC=CCC1)c1ccc(Br)o1 (centres undefined),inhibition,at 10 µM unless noted,11.4% (inactive)
CCCn1c(C2CCCN2c2nc(-c3ccc(OC)cc3)cs2)nc2ccccc21 (centres undefined),inhibition,at 10 µM unless noted,21.7% (inactive)
Oc1ccc(N=Cc2c(O)ccc3ccccc23)cc1,inhibition,at 10 µM unless noted,-1.8% (inactive)
Oc1ccc2ccccc2c1N=Nc1nccs1,inhibition,at 10 µM unless noted,59.8% (active)
Oc1ccc(N=Nc2nccs2)c(O)c1,inhibition,at 10 µM unless noted,8.1% (inactive)
O=C(NCCNc1ccc([N+](=O)[O-])cc1Cl)c1ccccc1F,inhibition,at 10 µM unless noted,29.5% (inactive)
c1ccc(C2=Nc3cccc4cccc(c34)N2)cc1,inhibition,at 10 µM unless noted,47.7% (active)
COc1ccccc1C1=Nc2cccc3cccc(c23)N1,inhibition,at 10 µM unless noted,9.5% (inactive)
Fc1ccccc1N=C1Nc2cccc3cccc1c23,inhibition,at 10 µM unless noted,-0.1% (inactive)
O=C(c1noc2c1CCCC2)N1CCc2ccccc2C1,inhibition,at 10 µM unless noted,3.2% (inactive)
COc1ccc(N2CCN(C(=O)c3ccccc3NC(=O)C3=C(C)OCCS3)CC2)cc1,inhibition,at 10 µM unless noted,13.7% (inactive)
COc1cc(-c2c(-c3ccc4c(c3)OCO4)noc2C)ccc1F,inhibition,at 10 µM unless noted,3.9% (inactive)
C=CCNC(=S)N1CCc2[nH]c3ccccc3c2C1,inhibition,at 10 µM unless noted,36.9% (active)
Fc1ccc(NC(=S)N2CCc3[nH]c4ccccc4c3C2)cc1,inhibition,at 10 µM unless noted,-2.7% (inactive)
CCCC(=O)N1CCc2[nH]c3ccccc3c2C1,inhibition,at 10 µM unless noted,12.2% (inactive)
